Only a selection was taken, and hits are over-represented in it overall.
CHX counter: Cycloheximide Counterscreen for Small Molecule Inhibitors of Shiga Toxin; AID 2314, 2010; actives 12% (n = 300,000); max response, %; cell reporter, cycloheximide protein synthesis inhibition counterscreen; in the data active means max response mostly above about 13%, no sharp cut-off; inactive means mostly below about 14%; further: read at 38.3 µM for the half of the compounds with a filed dose
FBPA Giardia inh: qHTS Assay for Inhibitors of Fructose-1,6-bisphosphate Aldolase from Giardia Lamblia; actives 0.71% (n = 290,000); purified Giardia FBPA; Potency, µM (top dose mostly 59.6 µM), hits mostly inhibitors; A8B2U2; further: nearly all actives have a fitted effect of over 55% in size
Target sequence (A8B2U2 whole entry, looked up): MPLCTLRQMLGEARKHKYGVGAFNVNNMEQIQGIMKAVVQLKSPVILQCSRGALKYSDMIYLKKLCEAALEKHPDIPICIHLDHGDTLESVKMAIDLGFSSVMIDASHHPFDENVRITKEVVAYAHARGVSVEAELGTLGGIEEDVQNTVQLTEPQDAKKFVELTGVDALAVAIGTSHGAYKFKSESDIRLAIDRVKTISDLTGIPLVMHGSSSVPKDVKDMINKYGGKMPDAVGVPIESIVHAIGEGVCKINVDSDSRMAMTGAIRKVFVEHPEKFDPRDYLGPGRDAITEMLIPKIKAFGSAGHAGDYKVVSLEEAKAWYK
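40 nM FBPA preincubated 10 min at RT with compound (up to 57.5 uM final), then substrate plus GAPDH/TPI/NAD/arsenate coupling and diaphorase/resazurin added. Fluorescence read after 20 min at RT, 525/598 nm.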
Shiga inhibitor: A qHTS for Small Molecule Inhibitors of Shiga Toxin; Vero cells, Shiga toxin protein synthesis inhibition reporter; AID 2315, 2010; inhibition, % at 38.7 µM; actives 9.2% (n = 290,000); in the data active means inhibition mostly above about 28%, no sharp cut-off; inactive means mostly below about 43%
RE007 growth inh: qHTS Assay for Inhibitors of the HIV-1 protein Vpr. S. pombe RE007 Vpr strain, BacTiter-Glo ATP luminescence, 24 h. Potency, µM (titrated, usually from 92.2 µM), usual class: inhibitors. AID 651644, 2012. actives 0.21% (n = 360,000); active means well fitted falling curve with a large enough effect; inconclusive means small, poorly fitted or top-dose-only effect; inactive means no such curve, though single readings can be large or run the other way; further: nearly all actives have a fitted effect of over 50% in size
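Fission yeast strain RE007, carrying one chromosomally integrated HIV-1 vpr copy, was seeded at OD 0.01 in PMG+AL medium with 23 nL pinned compound. After 24 h at 30 °C and 99% humidity, viability was read by BacTiter-Glo luminescence.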
TbPYK inhibitor: qHTS of Trypanosoma Brucei Inhibitors | AID 624173, 2012 | TbPYK enzyme, Kinase-Glo Plus ATP luminescence, 45 min | Potency, µM (titrated, usually from 76.8 µM), usual class: inhibitors | actives 0.12% (n = 410,000); further: nearly all actives have a fitted effect of over 50% in size
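Screened from lowest to highest concentration, compounds were pinned into TbPYK/substrate mixtures, and ADP (130 uM final) was added. Plates sat at room temperature for 45 min prior to Kinase-Glo Plus detection by luminescence.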
LmPK inhibitor: qHTS Assay for Inhibitors of Leishmania Mexicana Pyruvate Kinase (LmPK). actives 0.37% (n = 290,000). purified LmPK, Kinase-Glo ATP luminescence, 1 h. Q27686. Potency, µM (titrated, usually from 57.5 µM), actives largely listed as inhibitors. AID 1721, 2009
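Purified LmPK (0.1 nM) converted ADP (0.1 mM) to ATP with PEP (0.5 mM) in imidazole buffer pH 7.2 with KCl and MgCl2, 1 h at room temperature. ATP was read by Kinase-Glo luminescence; data normalized to uninhibited and no-enzyme controls.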
Hits are given with their value; – = inactive; ? = inconclusive; · = no result given; + = active, no number; [ ] = dose if it differs, or a comment. Unless noted, the call rests on the fitted dose curve; in most records, active means well fitted curve in the direction sought with a large enough effect; inconclusive means small, poorly fitted or top-dose-only effect, or another doubt; inactive means no such curve, though single readings can be large; an effect the other way counts as inactive or inconclusive.

SMILES | CHX counter | FBPA Giardia inh | Shiga inhibitor | RE007 growth inh | TbPYK inhibitor | LmPK inhibitor
COc1ccc(C(=O)NCCc2nnc3ccc(SCC(=O)N4CCCC4)nn23)cc1 | – | · | – | – | – | –
Cc1cc(C)nc(N/N=C/C2=C(N3CCOCC3)C(=C\c3ccc(Cl)cc3)/CC2)n1 | – | – | – | – | – | –
N=C1N(/N=C/c2ccccc2)C(=Nc2ccccc2)C(=S)N1c1ccccc1 | 42 | – | + | –[3.69 µM] | · | –
O=C(Nc1nnc(C2CC2)s1)C1Cc2ccccc2CN1S(=O)(=O)c1cccs1 (stereo not drawn) | 17.2 | – | 74.7 | – | – | –
CCCn1c(=O)c(C(=O)Nc2ccccc2N)c(O)c2ccccc21 | · | · | · | – | – | ·
Cc1c(C(=O)N(C)C(C)c2ccncn2)oc2c(F)cccc12 (stereo not drawn) | – | · | – | – | – | –
Oc1ccccc1/C=N/Nc1cc(N2CCCC2)nc(N2CCCC2)n1 | 11.6 | – | – | – | – | –
O=C(OCc1ccccn1)c1ccc(COc2ccc3ccccc3c2)o1 | 45 | – | 66 | – | – | –
Cc1ccc(C)c(C2=NNC(=NCc3ccccc3)SC2)c1 | – | – | 32 | – | ? | –
CC(C)N1C/C(=C/c2ccsc2)C(=O)/C(=C/c2ccsc2)C1 | 15.5 | – | – | – | – | –
CCCc1cc(=O)n2[nH]c(-c3ccc(Cl)cc3)cc2n1 | 56.8 | – | 92.1 | – | – | –
CCCN1C(=O)/C(=C/c2ccc(C)s2)NC1=S | 20 | – | – | ? | – | –
CCOc1ccc(N=C(C)C2=C(O)c3ccccc3C2=O)cc1 | 43 | – | 194 | – | – | –
Cc1ccc(C(=O)NCc2ccc3c(c2)CCO3)cc1C | 22 | – | 57 | – | – | –
COc1cc(C)ccc1OCCOc1c(C)cc(Cl)cc1Cl | – | – | – | – | – | –
O=C(N/N=C/c1cn[nH]c1-c1ccc(Cl)cc1)c1ccc([N+](=O)[O-])cc1 | – | – | – | – | – | –
COCCNC(=O)C1(C)C=CC2(CCCCC2)N1C(=O)c1ccccc1 (stereo not drawn) | – | – | – | – | – | –
O=C(/C=C/c1cccs1)Nc1ccc(Br)cn1 | 43.0 | – | 59.8 | – | – | –
O=[N+]([O-])c1cccc(C=NN2CCCCCC2)c1 | · | · | · | – | – | ·
CC(C)c1ccc(C2NC(=S)NC3=C2C(=O)CC(C)(C)C3)cc1 (stereo not drawn) | – | – | – | – | – | –
CC[C@H](C)[C@H](NC(=O)[C@H](CC(C)C)NC(=O)[C@@H](N)CO)C(=O)NCC(=O)N[C@@H](CCCN=C(N)N)C(=O)N[C@@H](CC(C)C)C(=O)O | – | – | – | · | · | ·
Cc1ccc(CSc2nnc(-c3ccccn3)n2C)cc1 | 24 | – | 94 | – | – | –
O=C(CSc1nnc(-c2ccc(O)cc2)o1)N1CCOCC1 | 52.7 | – | – | – | – | –
COc1ccccc1C1CCN(c2ccc(CO)cc2[N+](=O)[O-])CC1 | 14.5 | – | – | ? | – | –
CCC(=O)Nc1cccc(-c2cn3ccccc3n2)c1 | 17.9 | – | 45.0 | – | – | –
SMILES | CHX counter | FBPA Giardia inh | Shiga inhibitor | RE007 growth inh | TbPYK inhibitor | LmPK inhibitor
Cn1cc(CNC(=O)Nc2ccc3c(c2)OCO3)cn1 | 14.8 | – | – | – | – | –
O=C(c1ccc(-c2ccccc2)cc1)c1ccccc1C(=O)N1CCOCC1 | – | – | – | – | – | –
Cc1c(C)[n+](=O)c(C)c(C)n1[O-] | · | · | · | – | – | ·
c1ccc(-c2cnc(-c3cccnc3)o2)cc1 | 49 | – | – | – | – | –
CCCCCCCCCCCC | – | – | – | · | · | ·
CC1(C(=O)NS(=O)(=O)c2ccc(F)cc2F)CCN1C(=O)Cc1ccc(Cl)cc1Cl (stereo not drawn) | · | · | · | – | – | ·
CCSc1nnc(-c2cc(Br)ccc2N=Cc2c(C)[nH]n(-c3ccccc3)c2=O)c(=O)[nH]1 | – | – | – | – | – | –
CCC(C)NC(=O)c1ccc(CSCc2cccc(F)c2)o1 (stereo not drawn) | 25.0 | – | – | – | – | –
O=Cc1cn(CCOc2ccccc2F)c2ccccc12 | 25 | – | 49 | – | – | –
CCc1ccc(Nc2ccc3nonc3c2[N+](=O)[O-])cc1 | · | · | · | – | – | ·
COc1ccc(OC)c(NCc2cccn2-c2nnc(N3CCCCC3)s2)c1 | · | · | · | · | – | ·
COCCN=C1NN=C(c2ccc(C)c([N+](=O)[O-])c2)CS1 | 46.7 | – | 63.1 | – | ? | –
